The values that follow come from PubChem BioAssay (Tox21).

Records with an inconclusive call do not appear. Where a call stands in place of a potency, no number is given. Calls of active or inactive are those of the source. The call rests on the fitted dose curve.
Potency means the concentration at half of the fitted maximal effect.

A short description of this assay: p53 small molecule agonists, cell-based qHTS assay with rat liver microsomes: qHTS cell viability counter screen (AID 1963580). Further: nearly all actives have a fitted effect of over 45% in size. As to conditions: p53RE-bla HCT-116 + rat microsomes, ATP viability, 16 h; series mostly up to 66 µM. From the text: National Center for Advancing Translational Sciences [NCATS]
Division of Preclinical Innovation [DPI]
U.S. Environmental Protection Agency [EPA]
National Institutes of Environmental Health Sciences [NIEHS]
National Toxicology Program [NTP]
U.S. Food and Drug Administration [FDA]
p53, a tumor suppressor protein, is activated following cellular insult, including DNA damage and other cellular stresses. The activation of p53 regulates cell fate by inducing DNA repair, cell cycle arrest, apoptosis, or cellular senescence. The activation of p53, therefore, is a good indicator of DNA damage and other cellular stresses. The CellSensor p53RE-bla HCT-116 cell line contains a stably integrated beta-lactamase reporter gene under control of the p53 response elements. The activation of the reporter gene under culture conditions can be detected by fluorescence intensity. This cell line was used to screen the Tox21 10K compound library in the condition of presence of rat liver microsomes and to identify agonists that activate the p53 signaling pathway after in vitro metabolic activation (Ooka et al., Archive of Toxicology 96:1975-1987, 2022). The cytotoxicity of the Tox21 compound library against the p53 RE-bla HCT-116 cell line was tested in parallel by measuring the intra cellular ATP content in the same wells.
Tox21 Assay Protocol Summary:
The p53RE-bla cells were dispensed at 4,000cells/3ul/well in 1536-well black-clear bottom plates. After the assay plates were incubated at 37 C, 5% CO2 incubator for 5 hours, 23 nL of compounds dissolved in DMSO, positive controls or DMSO only was transferred to the assay plate. Following compound addition, 3 uL of rat liver microsomes (Molecular Toxicology, Boone, NC) at final concentration of 0.5 mg/mL and 1uL of B-Nicotinamide adenine dinucleotide 2'-phosphate (NADPH) at final concentration of 0.5 mg/mL were transferred to the assay plate. The plates were incubated at 37 C for 16 hours. 1 uL of LiveBLAzer detection mixture was added to each well and the plates were incubated at room temperature in the dark for 2 h. Fluorescence intensity at 460 and 530 nm emission and 405 nm excitation were measured by an Envision plate reader. For cell viability readout that measures cytotoxicity, 4 ul/well of CellTiter-Glo reagent was added into the assay plates using a Flying Reagent Dispenser. After 30 min incubation at room temperature, the luminescence intensity in the plates was measured using a ViewLux plate reader.
A general note: In qHTS, concentration-response curves come from the screen itself.
For `Clc1cccc(SC2CCNCC2)n1`, the Potency result is “inactive”.

In the case of `O=C(NC(=O)c1c(F)cccc1F)Nc1cc(Cl)c(F)c(Cl)c1F`, the Potency entry was “inactive”.

With `CN(C)CCc1c[nH]c2ccc(O)cc12`, the Potency entry is “inactive”.

As to `CCN(CC)CCOC(=O)C(O)(c1ccccc1)c1ccccc1`, the Potency entry is “inactive”.

As to `NCCc1cc(O)c(O)cc1O`, the Potency entry was “inactive”.

In the case of `CO/N=C(/C(=O)OC)c1ccccc1COc1ccccc1C`, the Potency result is “inactive”.

As to `CCC(=O)c1ccc(Cl)cc1`, the Potency entry is “inactive”.

Take `O=S(=O)(Cl)c1ccccc1`: the Potency result is “inactive”.

As to `CCC(=O)C(CCN(C)C)(c1ccccc1)c1ccccc1`, the Potency entry is “inactive”.

For `O.O.O.O.O.O.O.O=S(=O)([O-])[O-].[Co+2]`, the Potency result was “inactive”.

Turning to `CCOC1Oc2ccc(OS(C)(=O)=O)cc2C1(C)C` (stereo not given), the Potency result was “inactive”.

For `CCOC(=O)C(SP(=S)(OC)OC)c1ccccc1` (stereo not given), the Potency result was “inactive”.

On to `CCCCCC[N+](=O)[O-]`, for which the Potency result is “inactive”.

Consider `O=C(Cc1ccccc1)OCc1ccccc1`, for which the Potency entry was “inactive”.

As to `CCOC(=O)N(C)C(=O)CSP(=S)(OCC)OCC`, the Potency entry is “inactive”.

In the case of `NS(=O)(=O)C(F)(F)C(F)(F)C(F)(F)C(F)(F)C(F)(F)C(F)(F)C(F)(F)C(F)(F)F`, the Potency entry is “inactive”.

Regarding `N#CN`, the Potency result is “inactive”.

Turning to `O=P(O)(O)c1ccccc1`, the Potency result is “inactive”.

`Nc1ccc2c(c1)Cc1ccccc1-2`: the Potency result was “inactive”.

As for `ClC(Cl)(Cl)Cl`, the Potency result is “inactive”.

As to `COC(=O)C1(O)c2ccccc2-c2ccccc21`, the Potency result is “inactive”.

As to `O=C(NC(=O)c1c(F)cccc1F)Nc1cc(Cl)c(OC(F)(F)C(F)F)c(Cl)c1`, the Potency result was “inactive”.

On to `c1ccc2c(c1)cc1ccc3cccc4ccc2c1c34`, for which the Potency entry is “inactive”.

`CCC(C(N)=O)N1CCCC1=O` (stereo not given): the Potency entry was “inactive”.

As for `ClCc1cccc(Cl)c1`, the Potency entry is “inactive”.

In the case of `CCOc1ccc(C(C)(C)COCc2cccc(Oc3ccccc3)c2)cc1`, the Potency entry is “inactive”.

As for `O=C(NC(=O)c1c(F)cccc1F)Nc1cc(Cl)c(Oc2ncc(C(F)(F)F)cc2Cl)c(Cl)c1`, the Potency entry is “inactive”.

As to `Clc1cc(Cl)c(Cl)c(Cl)c1`, the Potency result is “inactive”.

`CC(C)CC(C)N` (stereo not given): the Potency result is “inactive”.

For the compound `CO/C=C(/C(=O)OC)c1ccccc1COc1cccc(C(F)(F)F)n1`, the Potency result was “inactive”.

Turning to `ClC=C(Cl)Cl`, the Potency entry is “inactive”.

Take `CC1N=C(N)OC1c1ccccc1` (stereo not given): the Potency result is “inactive”.

Turning to `CCCCCCCCCCCCCCCCCCn1cc[n+](C)c1`, the Potency entry was “inactive”.

Turning to `CC(C)(C)N(NC(=O)c1ccc(Cl)cc1)C(=O)c1ccccc1`, the Potency result is “inactive”.

As to `Cc1cccc(OP(=O)(Oc2cccc(C)c2)Oc2cccc(C)c2)c1`, the Potency entry was “inactive”.

Turning to `O=C1CN=C(c2ccccc2)c2cc([N+](=O)[O-])ccc2N1`, the Potency result is “inactive”.

As for `Cc1nnc2n1-c1sc(CCc3ccc(CC(C)C)cc3)cc1C(c1ccccc1Cl)=NC2C` (stereo not given), the Potency result was “inactive”.

Consider `CCCCCCCCCCCCCC[P+](CCCCCC)(CCCCCC)CCCCCC` (tested in a mixture with another compound), for which the Potency was 16.2 µM (active).

As for `O=C(NC(=O)c1cc(F)c(F)cc1Cl)Nc1cc(F)ccc1N1CCC(C(=O)O)CC1`, the Potency entry is “inactive”.

As for `CCC[CH2][Sn]([CH2]CCC)([CH2]CCC)[O][Sn]([CH2]CCC)([CH2]CCC)[CH2]CCC`, the Potency is 1 µM (active).
